Measured values published in PubChem BioAssay (NCI).
Compounds without any hit were thinned out: in the full panel of roughly 83,000, 20% have a hit.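 In brief: 96-well plates, 48 h treatment, single concentration, percent growth endpoint.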 Active and inactive are the calls of the source. Rule for the calls: active = growth percent below 10; inactive = the rest.

Tests used:
Experiment in all cases: NCI-60 one-dose screen, 48 h (100 = growth as untreated, 0 = no growth, -100 = all killed)
Conditions in all cases: 10 µM
RPMI-8226 leukemia = system: RPMI-8226 leukemia
OVCAR-8 ovarian = system: OVCAR-8 ovarian
OVCAR-5 ovarian = system: OVCAR-5 ovarian
OVCAR-4 ovarian = system: OVCAR-4 ovarian
SK-OV-3 ovarian = system: SK-OV-3 ovarian
IGROV1 ovarian = system: IGROV1 ovarian
OVCAR-3 ovarian = system: OVCAR-3 ovarian
HS 578T breast = system: HS 578T breast
NCI/ADR-RES ovarian = system: NCI/ADR-RES ovarian
SR leukemia = system: SR leukemia

Measured: growth

O=C(c1ccc(Cl)cc1)C1[C@H](c2ccc(Br)cc2)[C@@H](c2ccccc2)NC12C(=O)Nc1ccc(Cl)cc12 (stereo partly drawn)
active: RPMI-8226 leukemia -15.4% | OVCAR-8 ovarian -55% | OVCAR-5 ovarian -89.5% | OVCAR-4 ovarian 3.2% | IGROV1 ovarian -72.4% | OVCAR-3 ovarian -88% | HS 578T breast -14% | NCI/ADR-RES ovarian -89.9%
inactive: SK-OV-3 ovarian 11.5%

COc1cc(/C=C/C(=O)c2ccc(NC(=O)CN3C(=O)NC(C)(c4ccccc4)C3=O)cc2)cc(OC)c1OC (stereo not drawn)
active: SR leukemia 5.93% | OVCAR-3 ovarian -6.99%
inactive: OVCAR-8 ovarian 10.4% | OVCAR-5 ovarian 34.6% | OVCAR-4 ovarian 32.9% | IGROV1 ovarian 26.7% | HS 578T breast 39.3% | NCI/ADR-RES ovarian 102%

CC1(c2ccccc2)NC(=O)N(CC(=O)Nc2ccc(C(=O)/C=C/C=C/c3ccccc3)cc2)C1=O (stereo not drawn)
inactive: SR leukemia 15.2% | OVCAR-8 ovarian 45% | OVCAR-5 ovarian 84.1% | OVCAR-4 ovarian 68.7% | SK-OV-3 ovarian 120% | IGROV1 ovarian 86.5% | OVCAR-3 ovarian 47.1% | HS 578T breast 57.6% | NCI/ADR-RES ovarian 82.7%

CCOC(=O)N/C(=C1/OCCN1C)[P+](c1ccccc1)(c1ccccc1)c1ccccc1
inactive: SR leukemia 66.6% | RPMI-8226 leukemia 34.2% | OVCAR-8 ovarian 89.3% | OVCAR-5 ovarian 85.1% | OVCAR-4 ovarian 65.4% | IGROV1 ovarian 62.5% | OVCAR-3 ovarian 84.7% | HS 578T breast 62.4% | NCI/ADR-RES ovarian 106%

COc1ccc(OC)c(-c2cc(-c3c[nH]c4ccccc34)nc(N)c2C#N)c1
active: SR leukemia 8.54% | RPMI-8226 leukemia 6.3% | OVCAR-8 ovarian 6.52% | OVCAR-3 ovarian -23.5% | HS 578T breast -16.5% | NCI/ADR-RES ovarian -34.1%
inactive: OVCAR-5 ovarian 15.1% | OVCAR-4 ovarian 22.9% | IGROV1 ovarian 15.9%

O=C(Cn1nc(-c2ccccc2)ccc1=O)NNC(=S)NC1CCCCC1
inactive: SR leukemia 89.4% | RPMI-8226 leukemia 97% | OVCAR-8 ovarian 112% | OVCAR-5 ovarian 105% | OVCAR-4 ovarian 114% | IGROV1 ovarian 104% | OVCAR-3 ovarian 122% | HS 578T breast 101% | NCI/ADR-RES ovarian 105%

CC1=C(C(=O)OC(C)C)C(c2ccc(O)cc2)NC(=S)N1 (stereo not drawn)
inactive: RPMI-8226 leukemia 95.7% | OVCAR-8 ovarian 130% | OVCAR-5 ovarian 116% | OVCAR-4 ovarian 115% | SK-OV-3 ovarian 107% | IGROV1 ovarian 110% | OVCAR-3 ovarian 105% | HS 578T breast 103% | NCI/ADR-RES ovarian 97.5%

OCCNc1oc(-c2ccccc2)nc1[P+](c1ccccc1)(c1ccccc1)c1ccccc1
inactive: OVCAR-5 ovarian 31.2% | OVCAR-4 ovarian 10.2% | NCI/ADR-RES ovarian 99%
active: SR leukemia 1.42% | RPMI-8226 leukemia 3.91% | OVCAR-8 ovarian 7.35% | IGROV1 ovarian -12.9% | OVCAR-3 ovarian -9.22% | HS 578T breast -3.9%

Cc1cccc2cc(-c3cc(-c4ccccc4)nc(=O)[nH]3)c(Cl)nc12
inactive: RPMI-8226 leukemia 17.8% | OVCAR-8 ovarian 72.8% | OVCAR-5 ovarian 93% | OVCAR-4 ovarian 103% | SK-OV-3 ovarian 118% | IGROV1 ovarian 101% | OVCAR-3 ovarian 91.4% | HS 578T breast 89.8% | NCI/ADR-RES ovarian 73.5%

O=C(Nc1cccc(C(F)(F)F)c1)c1cncc(C#Cc2cnc3ccc(N4CCOCC4)nn23)c1
inactive: OVCAR-4 ovarian 12.7%
active: SR leukemia -1.17% | OVCAR-8 ovarian 3.84% | OVCAR-5 ovarian 1.83% | IGROV1 ovarian 1.76% | OVCAR-3 ovarian -23.6% | HS 578T breast -22.4% | NCI/ADR-RES ovarian -24%

COc1ccc(-c2cc(C(=O)N=Nc3c(O)[nH]c4ccccc34)c3ccccc3n2)cc1
inactive: SR leukemia 22.8% | OVCAR-5 ovarian 18.2% | SK-OV-3 ovarian 80.9% | HS 578T breast 31.1%
active: OVCAR-8 ovarian -28.6% | OVCAR-4 ovarian -36.7% | IGROV1 ovarian -62.5% | OVCAR-3 ovarian -93.2% | NCI/ADR-RES ovarian -14.4%

Nc1cccnc1/C=N/NC(=S)NCCNC(=O)c1ccc(-n2nc(-c3ccccc3O)nc2-c2ccccc2O)cc1
active: RPMI-8226 leukemia -3.08%
inactive: OVCAR-8 ovarian 14.6% | OVCAR-5 ovarian 26.3% | OVCAR-4 ovarian 22.1% | SK-OV-3 ovarian 17.1% | IGROV1 ovarian 12.5% | OVCAR-3 ovarian 39.6% | HS 578T breast 34.6% | NCI/ADR-RES ovarian 67.4%

CC(=O)Nc1ccc(-n2cnc3cc(-c4ccc(NS(C)(=O)=O)cc4)ccc32)cc1
inactive: SR leukemia 21.8% | RPMI-8226 leukemia 55.8% | OVCAR-8 ovarian 66.9% | OVCAR-5 ovarian 79.3% | OVCAR-4 ovarian 60% | IGROV1 ovarian 36.4% | OVCAR-3 ovarian 63.1% | HS 578T breast 57.9% | NCI/ADR-RES ovarian 70.5%

O=C(NO)c1ccc(CN2CCN(c3nc(-c4ccccc4)c4ccccc4n3)CC2)cc1
inactive: RPMI-8226 leukemia 24.5% | OVCAR-5 ovarian 19.3% | OVCAR-4 ovarian 22.7% | IGROV1 ovarian 17.8% | OVCAR-3 ovarian 27.6% | HS 578T breast 49.1%
active: SR leukemia 8.6% | OVCAR-8 ovarian 8.54% | NCI/ADR-RES ovarian -36.1%

C=C1CC[C@H](C(=C)C)[C@H]2C=C(C)C(=O)C3=C(C(=O)[C@@](C)(O)C3)[C@H]12
active: RPMI-8226 leukemia -22.5% | OVCAR-8 ovarian -96.5% | OVCAR-5 ovarian -87.2% | OVCAR-4 ovarian -81.8% | SK-OV-3 ovarian -89.1% | IGROV1 ovarian -61.4% | OVCAR-3 ovarian -41.7% | HS 578T breast -13.1% | NCI/ADR-RES ovarian -31.1%

O=C1NC(=NC23CC4CC(CC(C4)C2)C3)N/C1=C\c1ccc2ncoc2c1
inactive: OVCAR-8 ovarian 13.4% | OVCAR-4 ovarian 13.4% | SK-OV-3 ovarian 26.8% | OVCAR-3 ovarian 24.1%
active: RPMI-8226 leukemia -4.5% | OVCAR-5 ovarian -14.4% | IGROV1 ovarian 3.59% | HS 578T breast -0.689% | NCI/ADR-RES ovarian 4.58%

CC1(c2ccccc2)NC(=O)N(CC(=O)Nc2ccc(C(=O)/C=C/c3ccc(Cl)cc3)cc2)C1=O (stereo not drawn)
active: SR leukemia -13.3% | IGROV1 ovarian -19.8% | OVCAR-3 ovarian -69.9%
inactive: OVCAR-8 ovarian 17.7% | OVCAR-5 ovarian 34.5% | OVCAR-4 ovarian 24.8% | SK-OV-3 ovarian 66% | HS 578T breast 48.9% | NCI/ADR-RES ovarian 48.9%

CC1(c2ccccc2)NC(=O)N(CC(=O)Nc2ccc(C(=O)/C=C/c3ccccc3)cc2)C1=O (stereo not drawn)
inactive: SR leukemia 14.4% | OVCAR-8 ovarian 65.1% | OVCAR-5 ovarian 89.2% | OVCAR-4 ovarian 60.9% | IGROV1 ovarian 61.7% | OVCAR-3 ovarian 37.7% | HS 578T breast 71.5% | NCI/ADR-RES ovarian 87.5%

CN1CCN(c2ccc(Nc3nc(NCCCNC(=O)C4CCCCC4)c4sccc4n3)cc2)CC1
inactive: OVCAR-8 ovarian 57.5% | OVCAR-5 ovarian 67.3% | OVCAR-4 ovarian 48.9% | SK-OV-3 ovarian 98% | IGROV1 ovarian 76.9% | OVCAR-3 ovarian 33.4% | HS 578T breast 42.9% | NCI/ADR-RES ovarian 74.3%
active: RPMI-8226 leukemia -12.3%

C/C(=N\N=C\c1ccc(N(C)C)cc1)c1ccc2c(c1)Nc1ccccc1S2
inactive: SR leukemia 50% | RPMI-8226 leukemia 48.5% | OVCAR-8 ovarian 38.5% | OVCAR-5 ovarian 57.4% | OVCAR-4 ovarian 17.4% | IGROV1 ovarian 68.9% | OVCAR-3 ovarian 44.5% | HS 578T breast 18.7% | NCI/ADR-RES ovarian 26.6%

Cc1cc2c(c(O)c1Br)-c1ncoc1C(=O)[C@]1(C)CC[C@H](C(C)C)[C@H]21
inactive: OVCAR-8 ovarian 32.6% | OVCAR-5 ovarian 73.2% | OVCAR-4 ovarian 52.4% | SK-OV-3 ovarian 57% | IGROV1 ovarian 52.2% | OVCAR-3 ovarian 18.2% | HS 578T breast 54.7% | NCI/ADR-RES ovarian 27.8%
active: RPMI-8226 leukemia 4.28%

COc1ccc(-c2nc(S(=O)(=O)c3ccc(C)cc3)c(S(C)(=O)=O)o2)cc1
active: RPMI-8226 leukemia -40.3% | OVCAR-8 ovarian -77.5% | OVCAR-5 ovarian -88% | OVCAR-4 ovarian -90.2% | IGROV1 ovarian -24% | OVCAR-3 ovarian -92.4% | HS 578T breast 8.31% | NCI/ADR-RES ovarian -62.4%
inactive: SK-OV-3 ovarian 83.6%

CSc1nc(-c2cccc(C)c2)c2cc(-c3ccccc3)n(C)c2n1
active: OVCAR-3 ovarian -32.4% | HS 578T breast 9.16% | NCI/ADR-RES ovarian -19.6%
inactive: SR leukemia 11.7% | OVCAR-8 ovarian 25.2% | OVCAR-5 ovarian 49.6% | OVCAR-4 ovarian 31.5% | SK-OV-3 ovarian 69% | IGROV1 ovarian 34.3%

O=C1Nc2ccc(Cl)cc2/C1=C/c1cccc(OCc2ccccn2)c1
active: RPMI-8226 leukemia -45.3% | OVCAR-8 ovarian -42.6% | OVCAR-5 ovarian -45.2% | OVCAR-4 ovarian 4.17% | SK-OV-3 ovarian 4.02% | IGROV1 ovarian 0.125% | OVCAR-3 ovarian -35.8% | HS 578T breast -1.17% | NCI/ADR-RES ovarian -23.8%

N#Cc1ccc(-c2nn(-c3ccc(C(=O)O)cc3)cc2CNc2ccc(Cl)cc2)cc1
inactive: SR leukemia 82.8% | RPMI-8226 leukemia 66.4% | OVCAR-8 ovarian 74.4% | OVCAR-5 ovarian 111% | OVCAR-4 ovarian 85.2% | IGROV1 ovarian 91.5% | OVCAR-3 ovarian 70.3% | HS 578T breast 88.6% | NCI/ADR-RES ovarian 67.7%

Cc1ccc(-c2cc(C(=O)N=Nc3c(O)[nH]c4ccccc34)c3ccccc3n2)cc1
active: SR leukemia 5.31% | OVCAR-8 ovarian -15.8% | OVCAR-4 ovarian 1.61% | OVCAR-3 ovarian -65.7% | NCI/ADR-RES ovarian -16.9%
inactive: OVCAR-5 ovarian 69.4% | SK-OV-3 ovarian 91.2% | IGROV1 ovarian 60.1% | HS 578T breast 12.4%

CN(C)c1ccc(/C=C/C(=O)c2ccc(NC(=O)CN3C(=O)NC(C)(c4ccccc4)C3=O)cc2)cc1 (stereo not drawn)
inactive: SR leukemia 42.7% | OVCAR-8 ovarian 67.1% | OVCAR-5 ovarian 86% | OVCAR-4 ovarian 55.4% | SK-OV-3 ovarian 117% | IGROV1 ovarian 86.7% | OVCAR-3 ovarian 61.7% | HS 578T breast 78% | NCI/ADR-RES ovarian 86.6%

O=C1Nc2ccc(Cl)cc2/C1=C/c1ccc(OCc2ccccn2)cc1
active: OVCAR-4 ovarian -1.81%
inactive: SR leukemia 54.9% | RPMI-8226 leukemia 73.9% | OVCAR-8 ovarian 45.9% | OVCAR-5 ovarian 88.2% | IGROV1 ovarian 54.6% | OVCAR-3 ovarian 57.3% | HS 578T breast 14.8% | NCI/ADR-RES ovarian 14.1%

CC1(c2ccccc2)NC(=O)N(CC(=O)Nc2ccc(C(=O)/C=C/c3ccc(Br)cc3)cc2)C1=O (stereo not drawn)
inactive: SR leukemia 15.5% | OVCAR-8 ovarian 41.3% | OVCAR-5 ovarian 76% | OVCAR-4 ovarian 43.3% | SK-OV-3 ovarian 94.3% | IGROV1 ovarian 61.6% | OVCAR-3 ovarian 27.4% | HS 578T breast 53.4% | NCI/ADR-RES ovarian 79.8%
